From PubChem BioAssay (NCI)
About 83,000 compounds went through this panel and 20% of them were active in at least one assay; those are over-represented in the sample as a whole.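 Step 1: grow cells in 96-well plates. Step 2: add test compound at a single concentration. Step 3: incubate 48 h. Step 4: record percent growth.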 Values without a mark were called inactive. Activity calls are given as the source filed them. Rule for the calls: active = growth percent below 10; inactive = the rest.

Columns and labels:
Experiment in all cases: NCI-60 one-dose screen, 48 h (100 = growth as untreated, 0 = no growth, -100 = all killed)
Settings in all cases: 10 µM unless noted
NCI-H23 lung = tested on: NCI-H23 lung
NCI-H226 lung = tested on: NCI-H226 lung
NCI-H322M lung = tested on: NCI-H322M lung
HOP-62 NSCLC = tested on: HOP-62 NSCLC
NCI-H460 lung = tested on: NCI-H460 lung
HOP-92 NSCLC = tested on: HOP-92 NSCLC
NCI-H522 lung = tested on: NCI-H522 lung
A549/ATCC NSCLC = tested on: A549/ATCC NSCLC
786-0 renal = tested on: 786-0 renal
COLO 205 colon = tested on: COLO 205 colon

Structure (SMILES)	growth (NCI-H23 lung)	growth (NCI-H226 lung)	growth (NCI-H322M lung)	growth (HOP-62 NSCLC)	growth (NCI-H460 lung)	growth (HOP-92 NSCLC)	growth (NCI-H522 lung)	growth (A549/ATCC NSCLC)	growth (786-0 renal)	growth (COLO 205 colon)
C=C(C)[C@@H]1CC[C@]2(C#N)CC[C@]3(C)[C@H](CC[C@@H]4[C@@]5(C)CCCNC(C)(C)[C@@H]5CC[C@]43C)[C@@H]12	82.7%	96.6%	88.7%	113%	11.1%	51%	91.5%	73.2%	84.5%	-67.8% (active)
CC/C(=C(/c1ccc(Cl)cc1)c1ccc(OCCCN(C)C)cc1)c1ccc(OC)cc1	78.6%	104%	67.5%	99.1%	5.32% (active)	49.8%	87.3%	49.8%	57.9%	-65.3% (active)
COc1ccc(-c2cc(-c3ccc(Nc4nc(Nc5ccc(Cl)cc5)nc(Nc5ccc(Cl)cc5)n4)cc3)no2)cc1	66.5%	110%	79.5%	100%	74.8%	-28.6% (active)	84.5%	62.5%	80.6%	79.5%
Oc1cccc(-c2nc(-c3n[nH]c(=S)n3-c3ccccc3)cc3c2[nH]c2ccccc23)c1	43.3%	52.6%	13.7%	28.4%	8.82% (active)	63.3%	-28.3% (active)	48.3%	18.4%	68%
O=C1c2ccccc2C(=O)c2cc(Cn3c[n+](Cc4ccc5ccccc5c4)c4ccccc43)ccc21	56.5%	63.9%	75.4%	76.2%	63.4%	15.6%	34.1%	91%	61.2%	24.4%
CCCN1C2CCC1/C(=C\c1ccc(OC)cc1)C(=O)/C2=C/c1ccc(OC)cc1	67.5%	71.5%	92%	89.1%	76.9%	58.1%	51.2%	72.6%	85.2%	76%
CC(C)(C)n1cc(-c2ccnc(NCCNS(=O)(=O)c3ccc(Br)cc3)c2)c(-c2cccc(O)c2)n1	35.2%	45.4%	62.7%	61.1%	1.07% (active)	18.5%	16.7%	28.9%	21.2%	-74.9% (active)
O=C(CSc1nnc(-c2cc(-c3ccc(Cl)cc3)nc3ccccc23)n1-c1ccccc1)Nc1ccc(Cl)cc1	99.7%	95%	102%	114%	100%	111%	93.4%	96.2%	96.8%	115%
O=C(/C=C/c1cccc([N+](=O)[O-])c1)c1ccc(Nc2nc(Nc3ccc(F)cc3)nc(Nc3ccc(Cl)cc3)n2)cc1	81.4%	87.2%	87.6%	151%	91.9%	50.9%	82.8%	83%	99.4%	91.2%
CC(C)(C)n1cc(-c2ccnc(NCCNS(=O)(=O)c3cccc4ccccc34)c2)c(-c2cccc(O)c2)n1	69.7%	75.3%	89.6%	88.2%	55.9%	64.5%	61.9%	62.7%	64.3%	-33.1% (active)
CC/C(=C(/c1ccc(Cl)cc1)c1ccc(OCCN2CCCC2)cc1)c1ccccc1	62%	93.9%	93.4%	99%	12.3%	57.5%	83%	43.5%	43.6%	-25.3% (active)
N#C/C(Sc1nc2sc3c(c2c(=O)n1Cc1ccccc1)CCCC3)=C1/SC=C(c2ccc(Cl)cc2)N1c1ccccc1	86.6%	106%	84.5%	78.8%	90.6%	68.6%	89.7%	100%	87.4%	104%
N=C(N)c1ccc(-c2ccc(-c3ccc(Cl)cc3Cl)s2)nc1	85.2%	91.7%	60.9%	90.7%	-60.1% (active)	84.2%	29%	33.1%	85.4%	-27.1% (active)
CCC(=C(c1ccc(OCCN(CC)CC)cc1)c1ccc(OCCN(CC)CC)cc1)c1ccc(Cl)cc1	68.7%	109%	-8.03% (active)	-27% (active)	-81.4% (active)	33.5%	-39.4% (active)	-75% (active)	-95.4% (active)	-69% (active)
O=C(N/N=C/c1ccccc1Cl)c1ccccc1Nc1ccnc(C(F)(F)F)c1	16%	3.35% (active)	6.53% (active)	1.91% (active)	3.5% (active)	-17.1% (active)	-20.5% (active)	7.28% (active)	-30.4% (active)	-38% (active)
CN(C)c1ccc(/C=C/C2=[N+](C)c3ccccc3C2(C)C)cc1	5.41% (active)	29.4%	28.7%	28.7%	20%	-19.9% (active)	18.5%	15.3%	25%	-76.2% (active)
Cc1c(-c2cnc3ccc(Cl)cc3c2C(=O)O)nnn1-c1ccc(Cl)cc1	103%	102%	93.6%	89.4%	107%	88.7%	89.1%	97.1%	62.7%	93.8%
C#CC#CC#CC#CC#CC#CC#CC#CC[C@@H]1OC[C@H](COC(=O)O[C@@H](C(=O)O[C@H]2C[C@@]3(O)[C@@H](OC(=O)c4ccccc4)[C@@H]4[C@]5(OC(C)=O)CO[C@@H]5C[C@H](O)[C@@]4(C)C(=O)[C@H](OC(C)=O)C(=C2C)C3(C)C)[C@@H](NC(=O)c2ccccc2)c2ccccc2)O1	34.5%	57.6%	35.9%	55%	10.6%	63.7%	48.6%	36.7%	72.9%	18.7%
CC(C)CCc1nc2ccc(NCc3ccc(OCCN4CCC(C)CC4)cc3)cc2[nH]1	94.9%	67.4%	99.2%	83.6%	100%	53.5%	102%	99.9%	76.6%	66%
